The full list was thinned out, with hits kept by preference.
YB-1 expr inh = inhibitors of YB-1 gene expression, primary screen, cell-based, fluorescence; delta delta Cp (YB-1 minus CDIP) (test concentration not listed); hit rate 0.37% among 30,000; U2OS, qRT-PCR YB-1 vs CDIP delta delta Cp, 16 h; stronger effect = higher value; zero = DMSO, each unit about twofold;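 active = delta delta Cp rounded down to an integer at or above 3, about 3 SD of DMSO wells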;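 also: higher means less YB-1 transcript or more CDIP transcript relative to DMSO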
PD-1 reverse act = activators reversing PD-1 mediated T-cell inhibition, primary screen, luminescence, primary human CD4 T cells, PD-L1 beads | CellTiter-Glo 96 h | activation, % (test concentration not listed) | 29,000 tested, under 10 active; call rule not given here;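 also: 0% = median vehicle wells and 100% = positive control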
U2OS ROS induce = ROS inducers in U2OS cancer cells, primary screen, cell-based, H2DCF-DA fluorescence; U2OS ROS induction; ROS induction (% of piperlongumine), % at 10 µM; hit rate 2% among 46,000; in the data active = ROS induction above about 79%, passing the limit was not always enough; inconclusive = no clear call, values can overlap the other calls;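 also: 0% = DMSO vehicle median and 100% = reference compound median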
NOMO-1 viab = NOMO-1 AML cell viability reduction, primary screen, STK33 inhibitor project, CellTiter-Glo luminescence; NOMO-1 AML viability, 72 h; inhibition, % (no concentration beside the values); hit rate 7.5% among 37,000; in the data active = inhibition above about 80%; inconclusive = no clear call, values can overlap the other calls
Active calls of the source: *; ? = inconclusive; . = not tested or not shown.

SMILES	YB-1 expr inh	PD-1 reverse act	U2OS ROS induce	NOMO-1 viab
C[C@H](CO)N1C[C@H](C)[C@H](CN(C)Cc2ccc(Cl)c(Cl)c2)Oc2ccc(NC(=O)Cc3cn(C)c4ccccc34)cc2C1=O	-0.24	-2	-2	108*
C[C@H]1CN([C@@H](C)CO)C(=O)Cc2cc(NS(=O)(=O)c3ccc(Cl)cc3)ccc2O[C@@H]1CN(C)Cc1ccc(-c2ccccc2)cc1	0.14	-1	41	124*
COc1ccccc1CNc1cc(-c2nn3c(C)nnc3s2)ccc1C	.	.	.	4
CCN(CC)c1ccc2cc(C(N)=O)c(=Nc3ccc(F)cc3)oc2c1	0.19	-1	4	94*
C[C@@H]1CN([C@@H](C)CO)C(=O)c2cccc(NC(=O)Nc3ccc(F)cc3)c2O[C@H]1CN(C)Cc1ccc(C(F)(F)F)cc1	0.62	-7	48	103*
CCOC(=O)c1nnn2c1nc(N(Cc1ccccc1)Cc1ccccc1)c1ccccc12	0.37	-2	173*	76
CCS(=O)CCSc1nc(-c2ccc(Br)cc2)cc(-c2ccccc2)c1C#N (configuration not stated)	.	.	166*	.
COCCOC(=O)N1C(=O)[C@@]2(c3cc(C#CCCO)ccc31)[C@H](C(=O)N1CCN(c3ncccn3)CC1)[C@H]1C(=O)O[C@H](c3ccccc3)[C@H](c3ccccc3)N1[C@@H]2c1ccccc1OCCO	-0.46	.	166*	.
O=C(CSc1nc(-c2ccccc2)cc(C(F)(F)F)n1)Nc1ccc(F)cc1	.	.	.	34
C[C@@H]1CN([C@@H](C)CO)C(=O)c2cccc(NC(=O)c3nc4ccccc4s3)c2O[C@H]1CN(C)Cc1ccc2c(c1)OCO2	-0.074	.	.	?
COc1cc(-c2noc(-c3c(-c4ccccc4Cl)noc3C)n2)cc(OC)c1OC	.	.	117*	.
C[C@@H]1CN([C@@H](C)CO)C(=O)c2cccc(NC(=O)CCCCCC(=O)Nc3ccccc3N)c2O[C@H]1CN(C)CC1CC1	0.087	0	27	128*
C[C@@H]1CN([C@H](C)CO)C(=O)c2cccc(NC(=O)Nc3ccc4c(c3)OCO4)c2O[C@@H]1CN(C)Cc1ccc(-c2ccccc2)cc1	-0.32	-2	34	94*
CCCc1cc(N2CCN(c3ccccc3)CC2)n2c(nc3ccccc32)c1C#N	.	.	48	.
C[C@@H]1CN([C@@H](C)CO)C(=O)c2cccc(NC(=O)c3ccc(-c4nccs4)cc3)c2O[C@@H]1CN(C)Cc1ccc(C(=O)Nc2ccccc2N)cc1	-0.32	-5	54	141*
O=C(CN(C1CCCCC1)S(=O)(=O)c1ccc(Cl)cc1)Nc1ccc(F)cc1F	.	0	15	14
CCOc1ccc(NC(=O)CSc2nc(N)c3c4c(sc3n2)COC(C)(C)C4)cc1	.	.	.	-2
CC(C)CCNS(=O)(=O)Cc1ccccc1	.	.	-8	.
CCOC(=O)CNC(=O)c1cc(-c2ccccn2)nc2c(C)c(Cl)ccc12	.	.	.	97*
C[C@@H]1CN([C@@H](C)CO)C(=O)c2cc(NS(=O)(=O)c3ccc(Cl)cc3)ccc2O[C@H]1CN(C)Cc1ccc(Cl)c(Cl)c1	-0.11	-1	17	119*
Cc1ccc(S(=O)(=O)N(C)C[C@@H]2Oc3ccc(NS(=O)(=O)c4cccs4)cc3CC(=O)N([C@H](C)CO)C[C@H]2C)cc1	0.054	.	95*	6
C=C1C(=O)O[C@@H]2CC=C(CCC(C)O)C(C)C[C@@H]12 (some centres not stated)	0.32	-8	50	121*
COc1ccc(-c2cc(=O)[nH]c(SCC(=O)Nc3ccc(Oc4ccccc4)cc3)n2)cc1	.	1	-19	13
C[C@H](CO)N1C[C@H](C)[C@@H](CN(C)Cc2ccc(Oc3ccccc3)cc2)Oc2c(NC(=O)Nc3ccc(C(F)(F)F)cc3)cccc2C1=O	0.69	.	16	97*
O=C(Nc1ccc(NC(=S)NC(=O)c2cc3ccccc3o2)cc1)c1ccco1	.	.	16	.
SMILES	YB-1 expr inh	PD-1 reverse act	U2OS ROS induce	NOMO-1 viab
O=C(c1ccccc1)N1Cc2ccccc2[C@H]2OC(c3ccc(OCCCO)cc3)=N[C@@]2(CCS(=O)(=O)c2ccccc2)C1=O	-0.56	.	100*	.
CC(C)NC(=O)N(C)C[C@H]1Oc2c(NC(=O)Nc3ccc4c(c3)OCO4)cccc2C(=O)N([C@@H](C)CO)C[C@H]1C	0.061	1	90*	8
COc1ccc(S(=O)(=O)N(C)C[C@@H]2Oc3c(NC(=O)Nc4ccc(C(F)(F)F)cc4)cccc3C(=O)N([C@H](C)CO)C[C@@H]2C)cc1	0.024	-2	11	114*
C[C@H]1CN([C@@H](C)CO)C(=O)c2cccc(NC(=O)Nc3cccc4ccccc34)c2O[C@H]1CN(C)Cc1ccc(C(F)(F)F)cc1	0.41	-2	20	53
CC1CC(=O)[C@]2(C)CC[C@]3(C)C(C(=O)C(O)C4[C@@]5(C)CC[C@H](O)C(C)(C(=O)O)C5CC[C@]43C)C2C1C (some centres not stated)	0.95	-12	-38	119*
COc1ccc(CCNC(=O)CCn2c(SCC#N)nc3ccccc3c2=O)cc1OC	.	.	24	.
C=CC[C@]12N=C(c3ccc(OCCCO)cc3)O[C@H]1c1ccccc1CN(CCS(=O)(=O)c1ccccc1)C2=O	0.35	.	13	.
COc1ccc(NC(=O)Nc2ccc3c(c2)C(=O)N([C@H](C)CO)C[C@H](C)[C@H](CN(C)Cc2ccc(C(=O)O)cc2)OCCCC[C@@H](C)O3)cc1	0.32	0	33	6
COC(=O)CCCCCCC(=O)N/N=C/c1ccc(F)cc1	0.096	.	16	.
CN1CCN(S(=O)(=O)c2cccc3cccnc23)CC1	.	.	-9	.
C/C(=N\N)c1c(C)cc(C)[nH]c1=O	.	.	-6	.
C=C1C(=O)O[C@@H]2[C@H]3O[C@]3(C)CCC=C(C)CC[C@@H]12	-0.063	-59	101*	141*
